Screening data: PubChem BioAssay, National Center for Advancing Translational Sciences (NCATS)
A549 viability: counter-screen for Nrf2 inhibitors: cytotoxicity in A549 cells; A549 ARE-Fluc cells, CellTiter-Fluor viability, 18-24 h; Potency, µM (series often up to 46 µM), inactives show at the highest dose activity change, negative = cytotoxicity, hits mostly inhibitors; actives 0.16% (n = 390,000); also: potency is read from the fitted curve at half-maximal effect; % is scaled to controls: 0 for no effect and ±100 for the full control effect
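A549 ARE-Fluc cells in 5% FBS OPTI-MEM, 5000 cells/well, rested 2 h then exposed to compounds in concentration-response for 18-24 h at 37 °C. Viability by CellTiter-Fluor fluorescence (Ex 405/Em 525) after 30 min; luciferase luminescence (BugLite, 15 min, RT) read afterwards.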
p53 reactivation: re-activators of mutant p53. H1299 p53-A138V BP100-luciferase reporter, luminescence, 24 h. Potency, µM (highest dose often 92.2 µM), for inactives: at the top dose activity change, positive = activation, usual class: activators. actives 0.063% (n = 320,000). AID 504706; also: potency is read from the fitted curve at half-maximal effect; % of control where 0% means no effect; nearly all actives have a fitted effect of over 45% in size
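p53-null H1299 cells stably carrying temperature-sensitive p53-A138V and a BP100-luciferase reporter were pinned with compounds (4-point, 1:5 series) and held 24 hrs at 37 deg C. Luminescence was read 10 min after detection reagent.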
BRCA1 expr act: activators of BRCA1 expression; MCF7-BRCA1-FFLuc reporter, luminescence, 48 h; response scale: scaled: vehicle 0%, 10 µM genistein 100%; actives 1.1% (n = 380,000); Potency, µM (highest dose often 46.1 µM), for inactives: at the highest dose activation, usual class: activators; AID 624202; also: potency is read from the fitted curve at half-maximal effect; nearly all actives have a fitted effect of over 80% in size
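Using MCF7 cells harboring a BRCA1 firefly luciferase reporter, plated 2 h before compound pinning, the screen measured luminescence after 48 h incubation. Responses were normalized to DMSO and 10 microM genistein, then fitted for concentration-effect.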
IL-2 act: IL-2 activation; IL-2 activation reporter assay, cell-based qHTS; stimulated with anti-CD3/CD4/CD28 beads; in transgenic mouse T cells; activation, % (series mostly up to about 46 µM); actives 0.065% (n = 360,000); in the data active = activation above about 50%; inconclusive = mostly about 30% to 49%; also: 0% is about no effect
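Unstimulated transgenic mouse T cells; 60-min compound exposure; bead-based TCR/CD4/CD28 stimulation; 18 h culture, 37 degrees C; dual fluorescence (EGFP, DsRed) plate cytometry.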
Nrf2 ARE act: Nrf2 pathway activation; AID 624171; Potency, µM (titrated, usually from 46.1 µM), for the others: at the highest dose activation, actives largely listed as activators; AREc32 ARE-luciferase reporter (MCF7-derived line), luminescence, 24 h; actives 0.31% (n = 410,000); also: potency is read from the fitted curve at half-maximal effect; % of control where 0% means no effect; nearly all actives have a fitted effect of over 65% in size
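Steps: seed AREc32_Fluc cells (1000/well, 5% FBS OPTI-MEM); incubate overnight at 37 deg C; add 23 nL compound; incubate 24 hr; add Steady-Glo; hold 30 min RT; read luminescence.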
Nrf2 inh: blocks Nrf2 signaling; A549 ARE-Fluc reporter, luciferase luminescence, 18-24 h; Potency, µM (series often up to 46 µM), inactives show at the highest dose activity change, negative = inhibition, usual class: inhibitors; actives 2.1% (n = 360,000); also: potency is read from the fitted curve at half-maximal effect; % is scaled to controls: 0 for no effect and ±100 for the full control effect; nearly all actives have a fitted effect of over 60% in size
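Quantitative HTS in A549 cells stably bearing an antioxidant response element-firefly luciferase construct. Inhibition of Nrf2-driven transcription was scored by luminescence after 18-24 h of compound exposure at 37 °C.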
An asterisk follows results filed as active; ? = inconclusive; · = not tested or not shown; [ ] = another dose, or the depositor's remark. Compounds with a hit are over-represented: about 3.2% of the library has one in this group of screens. Unless noted, calls follow the shape of the dose curve; as a rule, active = well fitted curve in the direction sought with a large enough effect; inconclusive = small, poorly fitted or top-dose-only effect, or another doubt; inactive = no such curve, though single readings can be large; an effect the other way counts as inactive or inconclusive.

SMILES	A549 viability	p53 reactivation	BRCA1 expr act	IL-2 act	Nrf2 ARE act	Nrf2 inh
O=[N+]([O-])c1cccnc1NCCNc1ncc(C(F)(F)F)cc1Cl	-5.4%	27.5%	2.51µM*	-0.6	9.4%	?
COC(=O)c1c(-c2ccc(C)cc2)csc1NC(=O)Cc1ccc(OC)c(OC)c1	-2.1%	-2.4%	-61.2%	-4.2	-0.4%	18.4µM*
COc1ccc(OCCN2CCN(C(=O)c3ccc(OC)c(OC)c3)CC2)cc1	-18.8%	2.4%	-28.1%	0.3	0.0%	23.1µM*
O=C(CSc1nnc(-c2cccc(Br)c2)o1)NCC1CCCO1 (centres undefined)	·	·	-6.7%	-2.4	-0.5%	·
CN(C)c1ccc(/C=C2\C(Cl)=Cc3ccccc32)cc1	·	·	76.3%	·	·	·
O=C(Nc1ccccc1O)c1ccc(Cl)cc1	0.0%	?	-54.9%	-0.6	12.6µM*	?
COC(=O)C(NC(=O)CCc1nnc2ccc(N3CCCCC3)nn12)C(C)C (centres undefined)	0.7%	?	11.2µM*	-1.1	-0.2%	15.8%
O=C(NCCc1ccc(Cl)cc1)c1ccc2c(c1)N(Cc1ccccc1)C(=O)CS2	-15.5%	·	·	·	1.0%	·
Cc1cc(NCc2ccccc2Cl)n2cnnc2n1	-9.2%	·	·	·	-0.6%	?
CSc1ccc(S(=O)(=O)Nc2ccc3c4c(cccc24)CC3)cc1	?	-0.7%	-44.3%	-0.5	-0.2%	18.4µM*
C=CCNc1ncnc2c1[nH]c1ccc(Cl)cc12	?	18.0%	-21.9%	-0.3	17.5%	8.2µM*
CCN(CC)CCC(c1ccc(N(C)C)cc1)c1c(OC)cc(OC)c2c1OC(=O)CC2c1ccc(OC)cc1 (centres undefined)	?	·	·	·	·	6.5%
Cc1cc(O)c(C(=O)/C=C/c2ccccc2O)c(=O)o1	-10.2%	6.0%	-72.5%	-0.3	15.4%	1.0%
Cc1cccc(NC(=O)C2C3CCCCC32)c1 (centres undefined)	9.8%	·	10µM*	0.0	6.1%	?
N#Cc1c(-c2ccco2)cc(-c2ccc(F)cc2)nc1N	7.9%	3.4%	-64.9%	0.5	1µM*	·
Fc1ccc(N/N=C/c2cccnc2)c(F)c1	0.0%	0.0%	5.62µM*	2.1	10.8%	22.4%
CC(C)c1ccccc1-n1c(SCC(=O)c2ccc3c(c2)NC(=O)CO3)nc2ccccc2c1=O	-19.5%	-2.6%	-69.6%	-2.2	-0.8%	2.91µM*
Cc1cccc(C)c1NC(=O)C1C(c2ccccc2)=Nc2ccccc2N1C(=O)c1cnccn1 (centres undefined)	·	·	·	0.0	·	·
CCOC(=O)c1cc(S(=O)(=O)NCc2ccc(Cl)cc2)[nH]n1	-1.1%	·	·	·	-0.7%	·
Cc1ccc(S(=O)(=O)Nc2cc3c(cc2NCc2ccccc2)n(C)c(=O)n3C)c(C)c1	-4.0%	·	·	·	?	11.9%
CCCCCCOc1ccc(CC(=O)O)cc1	·	·	10.4%	·	·	·
COC(=O)CNc1c(-c2ccccn2)nc2ccc(Br)cn12	-4.0%	·	4.47µM*	1.9	3.8%	2.7%
CCCCN(C)C1=CC2=CC(=C(C#N)C#N)CCC2CC1 (centres undefined)	-12.9%	2.8%	-7.6%	-4.9	2.7%	-11.5%
CCN(CC)c1ccc(S(=O)(=O)Nc2cc(Cl)ccc2Cl)cc1NC(=S)NC(=O)C1CCCC1	-16.2%	16.2%	-53.5%	-1.6	3.7%	18.4µM*
COc1ccc(-c2csc3ncnc(N4CCN(c5ccccc5OC)CC4)c23)cc1	?	-4.4%	-61.4%	-0.4	0.5%	23.1µM*
SMILES	A549 viability	p53 reactivation	BRCA1 expr act	IL-2 act	Nrf2 ARE act	Nrf2 inh
COc1cccc(CNC(=O)CSc2c3c(nc4ccc(Cl)cc24)CCCC3)c1OC	-19.6%	·	·	·	12.6µM*	?
COc1ccc(C)c2sc(NC(=O)c3ccc(S(=O)(=O)N4CCOCC4)cc3)nc12	-1.4%	·	-2.0%	·	0.6%	·
N#Cc1c(-c2ccc(F)cc2)cc(-c2cccnc2)nc1N	-2.0%	1.4%	-7.1%	0.0	-0.3%	10.0%
Cc1cccc(NS(=O)(=O)c2ccc(NC(=O)N3CCCCC3)cc2)c1	-19.5%	9.2%	-40.7%	-3.4	-0.6%	18.4µM*
Cc1cc(C(=O)N(C)C2CCCCC2)no1	-9.0%	-2.2%	-16.6%	-3.2	0.0%	1.8%
COc1ccc(OCc2cc(C(=O)NCC3CCCCO3)no2)c(Cl)c1 (centres undefined)	0.7%	?	12.6µM*	0.8	1.5%	8.0%
CC(C)(C)NC(=O)NC(=O)COc1ccc(Br)cc1Br	2.3%	?	33.2%	-0.7	0.3%	?
Cc1cc(C)c(NC(=O)COC(=O)c2cc([N+](=O)[O-])ccc2N2CCOCC2)c(C)c1	-2.9%	-2.1%	-24.8%	-0.5	3.1%	4.0%
Cc1cccn2cc(CNc3ccccc3)nc12	0.2%	?	14.1µM*	-2.8	0.2%	?
CC(=O)NCCc1nc2cc(NC(=O)c3cccc([N+](=O)[O-])c3)ccc2n1C	0.7%	18.6%	5.62µM*	-1.8	0.5%	15.2%
COc1cc(C2C(C(=O)Nc3ccccc3C)=C(C)Nc3nc(SCc4cc(C)ccc4C)nn32)ccc1O (centres undefined)	?	·	-2.4%	·	1.0%	16.4µM*
Cc1ccc(S(=O)(=O)CCC(=O)N2CCN(c3ccc([N+](=O)[O-])cc3)CC2)cc1	-5.1%	-2.5%	-13.9%	-1.1	1.7%	20.6µM*
COc1cc(C(=O)N/N=C(\Cc2ncc[nH]2)c2ccccc2)cc(OC)c1OC	?	?	-60.6%	0.0	-0.3%	14.6µM*
COc1ccc(-c2nc3cc(C(C)C)ccc3o2)cc1NC(=O)c1ccccc1[N+](=O)[O-]	-11.4%	·	·	·	22.4%	?
CCCCCn1c(=O)[nH]c2cc(C(=O)N3CCN(c4ccc(F)cc4)CC3)ccc2c1=O	-6.6%	·	-36.0%	-0.6	-0.1%	?
O=C(C1CCN(c2ncnc3c2nc2n3CCCCC2)CC1)N1CCN(c2ccc(Cl)cc2)CC1	0.1%	·	·	·	-0.1%	-23.7%
NS(=O)(=O)c1ccc(NC(=O)C2Cc3ccccc3N2C(=O)c2ccccc2)cc1 (centres undefined)	0.0%	·	·	·	3.0%	·
COc1cc(C)ccc1OCc1cc(C(=O)NC(C)Cn2cncn2)no1 (centres undefined)	-1.7%	-5.3%	5.01µM*	0.5	4.6%	?
Nn1c(CSc2ccccn2)nc2ccccc2c1=O	4.4%	?	10µM*	0.2	6.5%	?
CCC(C)Nc1nc2c(c(=O)n(C)c(=O)n2C)n1Cc1ccc(Cl)cc1 (centres undefined)	?	-6.1%	-10.9%	-2.6	3.3%	?
COc1cccc(C2C=C(c3ccc(OC)cc3OC)Nc3nnnn32)c1 (centres undefined)	?	11.9%	-59.5%	0.6	3.4%	18.4µM*
CCn1c(N2CCN(C(=S)Nc3ccc(OC)cc3)CC2)nc2ccccc21	-9.3%	-2.8%	-6.7%	0.1	2.7%	16.4µM*
CC(=O)N1CCCC1c1nc2ccccc2n1Cc1cccc(C)c1 (centres undefined)	2.2%	·	0.0%	·	0.0%	16.8%
Cc1ccnc(SCC(=O)c2ccc(Br)s2)n1	3.3%	4.5%	35.2%	-1.2	?	?
Cc1ccccc1NC(=O)/C(C#N)=C\c1ccsc1	0.5%	10.7%	-25.4%	-1.6	8.91µM*	?
